# Results from PubChem BioAssay (NCI).
# This is part of a sample that, as a whole, favours compounds with a hit. Of some 79,000 tested, about 15% had one in any assay. Unmarked numbers belong to inactive results. The source made the active and inactive calls. No stated cut-off is given here; in the data, active means growth inhibition above about 70%; inactive means the rest.
# Key:
# [1] = NCI Yeast Anticancer Drug Screen. Data for the rad50 strain (AID 155);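 further: 0% = growth of vehicle-only cultures of the same strain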; settings: S. cerevisiae rad50 strain growth inhibition; at 50.0 µM; active compounds read high
# In short: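 Growth of the mutant yeast was measured after compound exposure and referenced to vehicle-treated cultures.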
# [2] = NCI Yeast Anticancer Drug Screen. Data for the mec2-1 strain (AID 157); settings: S. cerevisiae mec2-1 strain, at 50.0 µM, active compounds read high
# In short: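 Using mec2-1 yeast: add compound, measure growth, express inhibition versus vehicle-treated cultures.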
# [3] = NCI Yeast Anticancer Drug Screen. Data for the sgs1 mgt1 strain (AID 161);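 further: 0% = growth of cultures given vehicle only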; settings: S. cerevisiae sgs1 mgt1 strain, at 50.0 µM, active compounds read high
# In short: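 Compounds are added to genetically altered yeast, and growth is compared with cultures given vehicle alone to give percent inhibition.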
# [4] = NCI Yeast Anticancer Drug Screen. Data for the cln2 rad14 strain (AID 165);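 further: 0% = growth equal to vehicle treated cultures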; settings: S. cerevisiae cln2 rad14 strain, at 50.0 µM, active compounds read high
# In short: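 Yeast strain cln2 rad14, bearing defects in cell cycle control and DNA repair, serves as the test system; values reflect growth inhibition compared with vehicle.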
# [5] = NCI Yeast Anticancer Drug Screen. Data for the bub3 strain (AID 167); settings: S. cerevisiae bub3 mutant strain, at 50.0 µM, active compounds read high
# In short: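 Whole-cell yeast assay. The mutant strain was incubated with compounds, and growth inhibition was determined by comparison with vehicle-treated cells.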
# [6] = NCI Yeast Anticancer Drug Screen. Data for the mlh1 rad18 strain (AID 175); settings: S. cerevisiae mlh1 rad18 strain growth inhibition; at 50.0 µM; active compounds read high
# In short: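 Steps: expose repair-defective yeast to compound; measure growth; express inhibition against vehicle-treated controls.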
Compound,growth inhibition [1],growth inhibition [2],growth inhibition [3],growth inhibition [4],growth inhibition [5],growth inhibition [6]
S=CN1CCCCC1,-25.1%,-16.2%,-7.8%,-2.4%,-23.8%,-8.75%
Clc1ccc(C(SCc2ccccc2)SCc2ccccc2)cc1,-41.4%,-46.8%,-15.6%,-17.6%,-10%,-20.1%
COc1cc(C(=O)NC(=S)NCc2ccncc2)cc(OC)c1OC,9.6%,4.75%,-4.65%,-11.2%,34.2%,19.7%
COc1cc(CC#N)c([N+](=O)[O-])cc1OC,-3.15%,-22.1%,-12.8%,-39%,-14.2%,0.4%
NNC(=O)c1ccccc1N,-1.8%,4.35%,27.1%,-11.2%,-2%,-1.55%
Cc1c(Cl)cccc1N=C=S,-9.85%,-24%,15.4%,11.5%,-0.95%,8.7%
CCOS(=O)(=O)c1ccc([N+](=O)[O-])cc1,7.35%,5.95%,4.5%,5.15%,5.2%,5.8%
CCOC(=O)c1ccc(NC(C)=O)o1,-10.3%,11.3%,-3.35%,-23.1%,-5.35%,11.1%
CCCCCCCCCCCCCCCCOc1ccccc1NC(=O)CC(C)=O,-8.7%,-18.9%,-9.1%,-5.85%,-5.3%,-3.95%
COC1=C(OC)C(=O)C(SC/C=C(\C)CCCC(C)CCCC(C)CCCC(C)C)=CC1=O (centres undefined),-31.8%,-24.4%,-43.5%,16.6%,-52.6%,-61.1%
CCCC(=O)CC(=O)c1ccccc1,7.75%,10.4%,-3.75%,-13.6%,5.85%,4.4%
CC(=O)OCC1CCC(COC(C)=O)CC1 (centres undefined),9.75%,-30.6%,-10.4%,-5.95%,19.7%,-3.9%
N#Cc1ccc(OC(=O)Nc2cc(Cl)cc(Cl)c2)cc1,-6.5%,-21.9%,-3.65%,12.9%,-4%,-3.55%
C=CC(C)(C)n1cc(C2=C(O)C(=O)C(c3cn(C(C)(C)C=C)c4ccccc34)=C(O)C2=O)c2ccccc21,-1.6%,-26.6%,-2.3%,4.7%,-18.8%,-13.4%
CCOC(=O)CO,26%,6.85%,-13.4%,0.3%,17.2%,18.9%
CC(=O)Nc1ccc(/C=C2\SC(=S)N(/C=C(\C(C)=O)C(N)=O)C2=O)cc1,-52%,-7.4%,-37.6%,-0.8%,-5%,-11.2%
Cn1c(=O)[nH]c2ccccc2c1=O,-1%,4.5%,-2.1%,0.7%,6.85%,5.05%
CC1(C)OC2C(CO)OC(n3ccc(=O)[nH]c3=O)C2O1 (centres undefined),1.9%,0.9%,-12.3%,-7.3%,10.5%,-4.35%
CS(=O)(=O)c1ccc(/C=C\C(=O)O)cc1,19.6%,7.1%,9%,-8.4%,,19.2%

Compound,growth inhibition [1],growth inhibition [2],growth inhibition [3],growth inhibition [4],growth inhibition [5],growth inhibition [6]
CC(C)c1ncc([N+](=O)[O-])n1C,-13.2%,2.9%,-16.6%,-30.1%,,8.75%
C#CC(O)c1ccccc1 (centres undefined),-2.4%,-15.3%,13.1%,-11.6%,0.9%,-0.65%
Cc1nc(C)c(C(=O)O)cc1C(=O)O,-8.9%,-17.8%,9.15%,2.85%,21.4%,4%
CC(C)(N)CO[C@H]1C[C@H]2CC[C@@]1(C)C2(C)C,11.8%,-5.7%,2.4%,-26.4%,10.2%,-6.15%
CC1CN(CCO)CC(C)O1 (centres undefined),-14.1%,-26.8%,4.05%,5%,-1.15%,-10.2%
C=C(OC(C)=O)c1ccccc1,6.45%,-12.4%,5.8%,-7.25%,28.3%,0.05%
COc1ccc(C2CCCCC2=O)cc1 (centres undefined),-17.2%,-48.9%,-11.8%,5.3%,-34.2%,-11.8%
CC(=O)NC(CCc1ccc(Cl)c(Cl)c1)c1cccc(O)c(=O)c1 (centres undefined),88.9% (active),92% (active),86% (active),63.7%,,88.9% (active)
COc1c(CNC(=O)CCl)cc2[nH]c(C)cc2c1CNC(=O)CCl,4.9%,4.95%,17.3%,2.2%,,-25.9%
Cc1ccc(Cc2ccc(C)cc2)cc1,-30.2%,-34.2%,-30.3%,3%,-4.6%,-8.2%
Nc1ncnc(Nc2ccccc2)n1,-6.05%,-28.1%,-4.1%,15.1%,-5.8%,7.1%
C[n+]1c(/C=C\C=C\N2CCCCC2)sc2ccccc21,28.7%,14.6%,34.4%,2.45%,,27.9%
CC1(C)CCC(C)(C)NC(=S)N1,13.3%,-8.35%,21.2%,1.9%,,11.1%
CCNc1ccc2ccccc2c1N=Nc1ccc(N=Nc2ccccc2)cc1,-12.4%,-30%,11.5%,9.75%,-12.7%,-8.55%
CC(=O)OCC1OC(n2cnc3c(=S)nc(N)[nH]c32)C(OC(C)=O)C1OC(C)=O (centres undefined),73% (active),42%,48.5%,-12.4%,11.1%,24.6%
O=C(Nc1cccc(Cl)c1)c1ccc(Cl)cc1Cl,1.95%,5.85%,2.2%,-48.5%,,0.1%
ClCC(Cl)[C@@H]1CC2C=CC1C2 (some centres undefined),2.85%,-3.65%,10.3%,15.6%,,-6.1%
O=C(OC1CCCC1)c1ccccc1Cl,23.9%,8.75%,3.75%,-21.7%,-2.3%,23.2%
